Test results as given in PubChem BioAssay (NCI).
Compounds without any hit were thinned out: in the full panel of roughly 83,000, 20% have a hit.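 Percent growth is the endpoint: 0 to 100 indicates growth inhibition (40 means 60% inhibition), 0 means no net growth, and negative values indicate cell death.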 A number with no mark means an inactive call. Activity calls are given as the source filed them. Rule for the calls: active = growth percent below 10; inactive = the rest.

These compounds were tested on MDA-MB-468 breast (assay: NCI-60 one-dose screen, 48 h (100 = growth as untreated, 0 = no growth, -100 = all killed)). Conditions: 10 µM unless noted.

Row | Compound | growth
1 | O=C(c1ccc(O)c(Br)c1)c1ccc(O)c(Br)c1 | 106%
2 | COc1ccc(-n2nc3c(c2-c2ccc(OC)c(OC)c2)-c2oncc2CC3)cc1 | 90.1%
3 | Cn1c(N2N=C(c3ccc(Cl)cc3)CC2c2ccccc2)nc(-c2ccccc2)c(C#N)c1=O (centres undefined) | 74%
4 | O=C1c2cc3c(cc2-c2c1c1ccc(Cl)cc1c(=O)n2CCCn1ccnc1)OCO3 | -47.9% (active)
5 | Cc1cc(OC(=O)c2ccc([N+](=O)[O-])cc2)nc2[nH]c(=O)sc12 | 100%
6 | Oc1[nH]c2ccc(Cl)cc2c1/C=c1/ccc2c(c1)N=C(c1ccc(C(F)(F)F)cc1)N=2 | 52.5%
7 | COc1ccc(-c2nc(SC)nc(N3CCOCC3)c2C#N)cc1 | 101%
8 | COc1cc(C2CC(c3ccc4c(c3)OCO4)=NN2C=O)cc(OC)c1OC (centres undefined) | -12.7% (active)
9 | O=C(N/N=C/c1c(Cl)cccc1Cl)c1cccnc1Nc1cccc(C(F)(F)F)c1 | 26.6%
10 | COc1cccc(-c2nn(-c3ccccc3)cc2-c2ccnc(NCCCN)c2)c1 | 17.4%
11 | O=C(/C=C1\C(=O)N(Cc2ccccc2)c2ccccc21)c1ccc(OCCN2CCCCC2)cc1 | 19.6%
12 | COc1ccc(NC(=O)c2sc3nc(C)c(C(O)c4ccc(OC)cc4)cc3c2N)cc1 (centres undefined) | 24.8%
13 | Cc1ccc(/C=C2\SC(=S)N(CC(=O)NCCCN3CCOCC3)C2=O)cc1 | 94.9%
14 | O=C(CN1C=NC2C(N3CCOCC3)=NC=NC21)c1cccc2ccccc12 (centres undefined) | 85.9%
15 | CCCCC1=C(Br)C(=O)c2nc(C)ccc2C1=O | 92.6%
16 | Cc1cc(Cl)c2c(N(C)C)cccc2n1 | 77.4%
17 | CC(=O)Oc1ccc(Cl)cc1CN(C(C)=O)C1CCCCC1 | 101%
18 | COc1ccc(SC2c3ccc(C)cc3Oc3nc(N)c(C#N)c(N)c32)cc1 (centres undefined) | -51% (active)
19 | O=C1c2cccnc2C(=O)c2c1c(C(=O)OCCN1CCOCC1)c1ccccn21 | -2.61% (active)
20 | Cn1c(N)c(N=Nc2ccc(S(=O)(=O)Nc3nccs3)cc2)c(=O)n(C)c1=O | 116%

Row | Compound | growth
21 | CCCCCCCC[C@@H]1N[C@@H](C(=O)OC)Cc2c1[nH]c1ccccc21 | 94.3%
22 | C=CC(=O)N1CCC(Oc2cc3c(Nc4ccc(Cl)c(Cl)c4F)ncnc3cc2OC)CC1 | -62.5% (active)
23 | CCCCC(O)c1ccccc1 (centres undefined) | 98.6%
24 | COc1c(OCCCN2CCOCC2)ccc2c3n(c(=NC(=O)c4cnc(N)nc4)nc12)CCN3 | -23.5% (active)
25 | Nc1ncc(-c2ccc3ncnc(N4CCc5cc(F)c(Cl)cc54)c3c2)cc1C(F)(F)F | -26.1% (active)
26 | C[C@H]1[C@H]2[C@H]3CC[C@@H]4[C@@]5(C)C/C(=C/c6cccnc6)C(=O)C(C)(C)[C@@H]5CC[C@@]4(C)[C@]3(C)CC[C@]23CO[C@]1(C)[C@@H](C(=O)/C=C\c1cccnc1)C3 | -5.83% (active)
27 | CCc1cccc2c3c(sc12)C(c1ccc(Cl)cc1)C(C#N)=C(N)O3 (centres undefined) | -7.98% (active)
28 | CC1Cc2c(Cl)ncnc2N(C)c2ccc(Cl)cc21 (centres undefined) | -35.8% (active)
29 | CNC(=O)c1cc(-c2ccc(NS(=O)(=O)c3ccc(C)cc3)cc2)nc2cccnc12 | 71.1%
30 | Cn1c(=O)c2[nH]c(C(O)C(O)C(O)C(O)CO)nc2n(C)c1=O (centres undefined) | 118%
31 | N#Cc1cnc2ccc(-c3cnc4n[nH]nc4c3)cc2c1N1CCc2cc(F)c(Cl)cc21 | -13.9% (active)
32 | CCOC(=O)CC[C@H](NC(=O)c1ccc(N(C)Cc2cnc3nc(N)nc(N)c3n2)c2ccccc12)C(=O)OCC | 27.1%
33 | CN(C)CCC(CCN(C)C)(C(=O)O)c1ccccc1 | 102%
34 | O=C(Nc1ccccc1)OCC1OCOC(COC(=O)Nc2ccccc2)C1OC(=O)Nc1ccccc1 (centres undefined) | -1.51% (active)
35 | COCCCNC1=C(C#N)C(=O)NC(c2cccs2)S1 (centres undefined) | 93.8%
36 | O=C1Nc2ccc(Br)cc2C12CC(c1ccccc1)=NN2 (centres undefined) | 48.6%
37 | CC1(C)N=C(N)N=C(N)N1c1cc(Cl)ccc1Cl | 53.5%
38 | CCC(CC)NCC(C)(C)O | 104%
39 | CCCCCCNC(=O)Oc1ccc(/C(=C(/CC)Cc2ccccc2)c2ccc(OCCN3CCCCC3)cc2)cc1 | 86.3%
